Assay [1] can be described thus: qHTS assay to identify small molecule antagonists of the estrogen receptor alpha (ER-alpha) signaling pathway using the BG1 cell line in the presence of 0.1 nM 17-beta-estradiol - cell viability counter screen (AID 1259241). Further: nearly all actives have a fitted effect of over 40% in size. In outline:
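Viability in VM7Luc4E2 cells after 22 hr compound exposure under 0.1 nM 17beta-estradiol stimulation, by CellTiter-Fluor.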
Background: qHTS replaces the single test concentration by a dilution series.

Assay [2] can be described thus: qHTS assay to identify small molecule antagonists of the androgen receptor (AR) signaling pathway using the MDA cell line in the presence of 0.5 nM R1881 - cell viability counter screen (AID 1259242). Further: nearly all actives have a fitted effect of over 45% in size. In outline:
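qHTS format. MDA-kb2 (MMTV-luc, AR/GR responsive) + cpd + 0.5 nM R1881 final, 16 hr 37C/0% CO2 → CellTiter-Fluor 30 min → fluorescence intensity.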

Assay [3] deals with Estrogen receptor (Homo sapiens) (UniProt P03372). As to the kind of experiment: qHTS assay to identify small molecule antagonists of the estrogen receptor alpha (ER-alpha) signaling pathway using the BG1 cell line in the presence of 0.1 nM 17-beta-estradiol (AID 1259244). Further: nearly all actives have a fitted effect of over 50% in size. In outline:
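Reporter is a stably transfected luciferase under four estrogen responsive elements in VM7Luc4E2 cells expressing native full-length ER-alpha; inhibition of 0.1 nM (final) 17beta-estradiol-driven signal over 22 h is read by luminescence.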

Assay [4] can be described thus: qHTS assay to identify small molecule HDAC inhibitors - cell viability counter screen (AID 1259365). Further: series mostly up to about 92 µM; nearly all actives have a fitted effect of over 50% in size. In outline:
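Cytotoxicity was gauged in wild-type HCT-116 cells after a brief 2hr treatment with DMSO-dissolved compounds at 37C and 5% CO2, using CellTiter-Glo luminescence developed for 30min at room temperature.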

Assay [5] can be described thus: qHTS assay to identify small molecule agonists of the sonic hedgehog signaling (Shh) pathway - cell viability counter screen (AID 1259366). Further: nearly all actives have a fitted effect of over 50% in size. In outline:
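Stable Gli1-Luc NIH/3T3 clone, 2,000 cells/well. Compound exposure 24hr at 37C. Read-out: CellTiter-Fluor fluorescence.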

A short description of assay [6]: qHTS assay to identify small molecule antagonists of the sonic hedgehog signaling (Shh) pathway - cell viability counter screen (AID 1259367). Further: nearly all actives have a fitted effect of over 55% in size. Further: potency means the concentration at half of the fitted maximal effect. The gist of the method: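 CellTiter-Fluor signal in conditioned medium-stimulated 3T3 Gli1-Luc cells, 23 hr compound exposure, 37C.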
Assay [7] is described as follows: qHTS assay to identify small molecule agonists of the sonic hedgehog signaling (Shh) pathway (AID 1259368; calls by dose curve;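 further: NIH/3T3-derived 3T3Gli1-Luc cells carrying a stable Gli1-driven firefly luciferase reporter; series mostly up to about 92 µM; nearly all actives have a fitted effect of over 15% in size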). The gist of the method: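 Quantitative high-throughput format using a Gli1-driven firefly luciferase reporter line derived from NIH/3T3 cells. After a 24 hr compound treatment at 37 C and 5% CO2, luminescence reported Gli1 response element activity.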
Assay [8] can be described thus: qHTS assay to identify small molecule antagonists of the sonic hedgehog signaling (Shh) pathway (AID 1259369; calls by dose curve; further: nearly all actives have a fitted effect of over 45% in size). In outline:
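Stable Gli1-Luc reporter NIH/3T3 clone; quantitative HTS in stimulated mode with conditioned medium. Luminescence measured after 24hr compound treatment at 37 C.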

Assay [9] addresses Estrogen receptor beta (Homo sapiens) (UniProt Q92731). The assay can be described thus: qHTS assay to identify small molecule agonists of the estrogen receptor beta (ER-beta) signaling pathway (AID 1259377; active means well fitted activation curve with a large enough effect in the signal ratio in the repeat runs, not every such curve was filed as active; the % refers to the signal ratio). In outline: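 Measured by fluorescence intensity from a B/G FRET beta-lactamase substrate (2 h, room temperature) in ER-beta-UAS-bla HEK293T cells treated with DMSO-dissolved compounds for 16 hr at 37C and 5% CO2.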

The target is the same in assay [10]. The assay can be described thus: qHTS assay to identify small molecule antagonists of the estrogen receptor beta (ER-beta) signaling pathway (AID 1259378; active means well fitted inhibition curve with a large enough effect in the signal ratio in the repeat runs, not every such curve was filed as active; the % refers to the signal ratio). In outline: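 Antagonist mode: compounds added to beta-lactamase reporter HEK293T ER-beta-UAS cells stimulated with E2 (1nM final), 16 hr at 37C. LiveBLAzer B/G FRET substrate, 2 hours room temperature, fluorescence read-out.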

The nature of assay [11]: qHTS assay to identify small molecule agonists of the androgen receptor (AR) signaling pathway in the presence of an antagonist - cell viability counter screen (AID 1259379).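 Further: MDA-kb2 human breast cancer cells carrying an MMTV luciferase reporter; series mostly up to about 92 µM; nearly all actives have a fitted effect of over 25% in size.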 In outline: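 Nilutamide-containing (3.0uM final) MDA-kb2 cultures, 3,000 cells/well, were treated with compounds across 15 concentrations. After 16 hr at 37C with no CO2, cell viability was determined by CellTiter-Fluor fluorescence in the luciferase assay wells.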

Assay [12] is described as follows: qHTS assay to identify small molecule agonists of the estrogen receptor beta (ER-beta) signaling pathway - cell viability counter screen (AID 1259380). Further: nearly all actives have a fitted effect of over 30% in size. The gist of the method: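 Steps: plate ER-beta-UAS-bla HEK293T cells, rest 6 hr; add compounds in DMSO; incubate 16 hr at 37C, 5% CO2; add FRET substrate 2 hr; add CellTiter-Glo, wait 30 min at room temperature; read luminescence.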

A short description of assay [13]: qHTS assay to identify small molecule antagonists of the estrogen receptor beta (ER-beta) signaling pathway - cell viability counter screen (AID 1259382). Further: series mostly up to about 92 µM; nearly all actives have a fitted effect of over 55% in size. In outline: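 Viability is scored by CellTiter-Glo luminescence (30 min, room temperature) in ER-beta-UAS-bla HEK293T wells already read for reporter fluorescence. Compound exposure lasts 16 hr at 37C alongside 1nM 17-beta-estradiol in charcoal-stripped serum medium.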

The nature of assay [14]: qHTS assay to identify small molecule agonists or antagonists of the thyroid stimulating hormone receptor (TSHR) signaling pathway - wild type cell line counter screen (AID 1259384; calls by dose curve). In outline: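 Counter screen in untransfected Hek293: compounds (15-point titration, triplicate) plus phosphodiesterase inhibitor Ro20-1724 added after 18 h plating; 30 min RT. Intracellular cAMP via competitive d2/cryptate immunoassay, 1 h incubation.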

The target of assay [15] is Thyrotropin receptor (Homo sapiens) (UniProt P16473). The assay can be described thus: qHTS assay to identify small molecule antagonists of the thyroid stimulating hormone receptor (TSHR) signaling pathway (AID 1259385; calls by dose curve; further: nearly all actives have a fitted effect of over 20% in size). In outline:
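Antagonist mode: compound-treated TSHR-expressing HEK293 cells were stimulated with 1.5 ng/mL TSH (final) in presence of Ro20-1724 for 30 min at RT. HTRF cAMP detection after 1 h; each compound tested at 15 concentrations, triplicate.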

Assay [16] in a line: qHTS assay to identify small molecule agonists of the estrogen receptor alpha (ER-alpha) signaling pathway in the presence of an antagonist - cell viability counter screen (AID 1259386).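 Further: series mostly up to about 92 µM; cells exposed to compounds for 22 h at 37 °C before the viability read; nearly all actives have a fitted effect of over 30% in size.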 In outline: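 In this counter screen, compound effects on VM7Luc4E2 viability were tested in the presence of the antagonist ICI-182,780 at 10.0nM final. Compounds were dosed at 15 concentrations, exposure lasted 22hr, and the CellTiter-Fluor signal was read.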

Assay [17] in a line: qHTS assay to identify small molecule HDAC inhibitors (AID 1259364).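 Further: wild-type HCT-116 cells with endogenous class I/II HDAC activity; top concentration of the series differs between compounds; nearly all actives have a fitted effect of over 45% in size.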 In outline: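 Quantitative high-throughput format: overnight-seeded HCT-116 cells got compounds for 2 hr at 37C; HDAC-Glo I/II reagent added, 30 min RT, luminescence measured.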
Assay [18] can be described thus: qHTS assay to identify small molecule phospholipidosis (PLD) inducers (AID 1259344; active means well fitted curve in the direction sought with a large enough effect; an effect the other way counts as inactive or inconclusive). In outline: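 Accumulated phospholipid, stained red by LipidTOX during 24 h compound treatment of HepG2 cells at 37 C, is quantified from images as pit number and intensity, normalised per cell using Hoechst-stained nuclei.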
Assay [19] deals with Estrogen receptor (Homo sapiens) (UniProt P03372). As to the kind of experiment: qHTS assay to identify small molecule agonists of the estrogen receptor alpha (ER-alpha) signaling pathway in the presence of an antagonist (AID 1259383; calls by dose curve; further: top concentration of the series differs between compounds; nearly all actives have a fitted effect of over 15% in size). In outline: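 Readout was ERE-driven luciferase luminescence in VM7Luc4E2 cells, which express full-length ER-alpha endogenously. Compounds were tested at 15 concentrations for 22hr alongside 10.0nM ICI-182,780 (final concentration).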

Where “and” joins values, the source holds several entries; their conditions need not be identical. Equal entries are not always repeated. Inconclusive results are not listed. The source holds several records for some structures; these can differ, active in one and inactive in another. Calls of active or inactive are those of the source. Unless noted, the call rests on the fitted dose curve; in most records, active means well fitted curve in the direction sought with a large enough effect in the repeat runs; inconclusive means weak or mixed curves; inactive means no such curve, though single readings can be large; an effect the other way counts as inactive or inconclusive.

Chain of Estrogen receptor beta (Homo sapiens) (Q92731 whole entry, looked up): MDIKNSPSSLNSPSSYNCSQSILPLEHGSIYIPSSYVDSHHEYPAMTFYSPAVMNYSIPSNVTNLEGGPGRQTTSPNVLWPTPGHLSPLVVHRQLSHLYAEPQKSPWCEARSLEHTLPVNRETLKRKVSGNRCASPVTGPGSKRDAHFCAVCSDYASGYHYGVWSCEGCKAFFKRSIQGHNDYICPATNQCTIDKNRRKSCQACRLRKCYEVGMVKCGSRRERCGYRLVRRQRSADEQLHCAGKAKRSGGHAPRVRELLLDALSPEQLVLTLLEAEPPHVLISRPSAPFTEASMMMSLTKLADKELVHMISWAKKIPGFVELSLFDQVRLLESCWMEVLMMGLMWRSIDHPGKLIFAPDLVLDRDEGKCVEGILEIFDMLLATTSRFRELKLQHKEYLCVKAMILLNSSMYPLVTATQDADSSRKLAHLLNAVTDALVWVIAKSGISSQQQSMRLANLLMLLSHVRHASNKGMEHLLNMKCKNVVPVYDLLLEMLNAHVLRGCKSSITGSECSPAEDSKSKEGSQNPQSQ
Chain of Thyrotropin receptor (Homo sapiens) (P16473 whole entry, looked up): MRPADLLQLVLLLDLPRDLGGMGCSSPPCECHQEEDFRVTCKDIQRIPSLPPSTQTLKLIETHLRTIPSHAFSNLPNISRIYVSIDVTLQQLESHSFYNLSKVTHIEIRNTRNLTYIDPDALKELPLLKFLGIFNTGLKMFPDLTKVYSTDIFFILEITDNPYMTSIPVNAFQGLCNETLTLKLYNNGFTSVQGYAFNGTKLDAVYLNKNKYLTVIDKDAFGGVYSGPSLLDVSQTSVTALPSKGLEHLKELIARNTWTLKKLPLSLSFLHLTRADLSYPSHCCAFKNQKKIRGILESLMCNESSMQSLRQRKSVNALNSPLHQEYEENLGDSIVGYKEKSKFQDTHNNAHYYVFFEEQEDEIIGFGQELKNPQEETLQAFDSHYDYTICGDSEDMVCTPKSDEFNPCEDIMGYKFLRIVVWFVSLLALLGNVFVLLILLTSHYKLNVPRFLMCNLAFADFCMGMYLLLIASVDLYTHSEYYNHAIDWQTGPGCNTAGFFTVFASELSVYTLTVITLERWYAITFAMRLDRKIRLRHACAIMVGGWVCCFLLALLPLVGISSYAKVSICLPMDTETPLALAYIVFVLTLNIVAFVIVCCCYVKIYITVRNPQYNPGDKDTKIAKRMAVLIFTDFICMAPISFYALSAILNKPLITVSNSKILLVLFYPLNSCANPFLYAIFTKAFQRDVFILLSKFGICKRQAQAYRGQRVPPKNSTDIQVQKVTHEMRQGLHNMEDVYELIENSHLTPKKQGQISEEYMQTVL
Chain of Estrogen receptor (Homo sapiens) (P03372 whole entry, looked up): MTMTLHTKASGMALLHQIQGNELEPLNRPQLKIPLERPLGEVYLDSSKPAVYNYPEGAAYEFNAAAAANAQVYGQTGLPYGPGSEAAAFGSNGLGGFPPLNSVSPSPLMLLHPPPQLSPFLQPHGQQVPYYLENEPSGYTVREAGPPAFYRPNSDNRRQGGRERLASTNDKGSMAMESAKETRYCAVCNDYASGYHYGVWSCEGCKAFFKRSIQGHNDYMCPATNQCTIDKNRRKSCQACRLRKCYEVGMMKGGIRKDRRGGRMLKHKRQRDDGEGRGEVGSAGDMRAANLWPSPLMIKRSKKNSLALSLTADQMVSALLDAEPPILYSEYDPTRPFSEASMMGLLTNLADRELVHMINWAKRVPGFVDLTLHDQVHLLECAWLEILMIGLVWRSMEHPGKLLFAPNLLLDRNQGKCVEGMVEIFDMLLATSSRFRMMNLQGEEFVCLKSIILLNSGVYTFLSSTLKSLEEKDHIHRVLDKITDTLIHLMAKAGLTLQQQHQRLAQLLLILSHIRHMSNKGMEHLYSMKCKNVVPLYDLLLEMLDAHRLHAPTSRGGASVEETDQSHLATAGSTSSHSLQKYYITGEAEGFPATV

With `CCC=O`, the result in assay [1], in [3], in assay [4], in assay [7], in [9] and in assay [10] was inactive. The outcome in [14] was inactive. For the same compound, the Potency result in assay [2], in assay [5], in [6], in assay [8], in assay [11] and in [12] was “inactive” throughout. Moreover, the Potency entry in assay [13], in assay [15] and in [16] was “inactive” throughout.
For `NC(=O)c1ccc(N)cc1`, the outcome in assay [1], in assay [3], in assay [4], in assay [7], in assay [9] and in [10] was inactive. Moreover, the outcome in assay [14] was inactive. Besides, the Potency result in assay [2], in [17], in [5], in [6], in assay [11] and in assay [12] was “inactive” throughout. Moreover, the Potency result in assay [13], in assay [15] and in assay [16] was “inactive” throughout.
Regarding `O=C(O)CCCc1ccccc1`, the outcome in assay [1], in assay [4], in assay [7], in assay [9] and in assay [14] was inactive. The Potency result in [2], in [18], in assay [17], in [5], in [6] and in assay [8] was “inactive” in each case. In addition, the Potency result in assay [11], in assay [12], in [13], in assay [15] and in assay [16] was “inactive” throughout.
In the case of `CCC(C)C1CCCCC1=O` (centres undefined), the result in assay [1], in assay [3], in assay [4], in assay [7], in [9] and in [10] was inactive. Further, the Potency result in assay [2], in [17], in [5], in assay [6], in [11] and in assay [12] was “inactive” throughout. Also, the Potency result in assay [13], in assay [19], in assay [15] and in assay [16] was “inactive” in each case.
In the case of `CCN(CC)CCOCCOC(=O)C1(c2ccccc2)CCCC1`, the result in assay [1], in [3], in assay [4], in assay [7] and in [14] was inactive. Further, the Potency entry in [2], in [17], in assay [11], in [12], in assay [13] and in assay [15] was “inactive” throughout.
Take `CCOC(=O)C(=O)OCC`: the result in assay [1], in assay [3], in assay [4], in assay [9] and in assay [10] was inactive. In addition, the Potency result in assay [2], in assay [17], in [5], in assay [6], in [8] and in [11] was “inactive” each time. Besides, the Potency result in [12], in [13], in assay [19], in assay [15] and in assay [16] was “inactive” throughout.
As to `CC1(C)CO[C@@H](CC(=O)O)CN1`, the result in assay [1], in [3], in [4], in assay [7], in [9] and in [10] was inactive. Further, the compound was called inactive in assay [14]. Also, the Potency result in assay [2], in assay [5], in assay [6], in [8], in [11] and in assay [12] was “inactive” throughout. For the same compound, the Potency result in assay [13], in [19], in [15] and in [16] was “inactive” throughout.
Turning to `C=COCC1CCC(CO)CC1` (centres undefined), the outcome in assay [1], in assay [3], in assay [4] and in assay [14] was inactive. Further, the Potency result in assay [2], in [17], in assay [5], in assay [6], in assay [11] and in assay [12] was “inactive” in each case. Also, the Potency entry in assay [13], in assay [19], in assay [15] and in assay [16] was “inactive” throughout.
With `CC(C)(C)NCCNC(C)(C)C`, the outcome in assay [1], in assay [3] and in [4] was inactive. The Potency result in assay [2], in [17], in [5], in assay [6], in assay [8] and in assay [11] was “inactive” in each case. Also, the Potency result in assay [12], in [13], in assay [19], in [15] and in [16] was “inactive” throughout.
Regarding `O=c1n(CCO)c(=O)n(CCO)c(=O)n1CCO`, the outcome in [1], in assay [3], in [4], in assay [7], in assay [9] and in assay [10] was inactive. In assay [14], the compound was classed as inactive. Moreover, the Potency result in assay [2], in assay [5], in assay [11], in [12], in [13] and in assay [19] was “inactive” each time. Also, the Potency result in [15] and in assay [16] was “inactive” throughout. For the same compound, the Potency result in assay [6] is “inactive and 54.5 µM (active)”.
In the case of `NC(=O)c1cn(Cc2c(F)cccc2F)nn1`, the outcome in [1], in [4], in assay [7], in assay [9], in assay [10] and in assay [14] was inactive. Further, the Potency result in assay [2], in assay [17], in [5], in [6], in assay [8] and in assay [11] was “inactive” in each case. For the same compound, the Potency entry in [12], in assay [13], in assay [15] and in assay [16] was “inactive” throughout.
On to `CCc1cccc2c(CCO)c[nH]c12`, for which the result in assay [1], in [4], in [7], in assay [9], in assay [10] and in assay [14] was inactive. Besides, the Potency result in [2], in [17], in [5], in assay [6], in assay [8] and in assay [11] was “inactive” throughout. The Potency result in assay [12], in assay [13], in assay [15] and in [16] was “inactive” in each case.
`Cc1cc(O)cc2c1O[C@](C)(CCC[C@H](C)CCC[C@H](C)CCCC(C)C)CC2`: the result in assay [1], in assay [3], in assay [4], in assay [7] and in assay [14] was inactive. Also, the Potency result in assay [2], in assay [5], in [6], in [8], in assay [11] and in assay [12] was “inactive” each time. Also, the Potency result in assay [13], in assay [19], in assay [15] and in assay [16] was “inactive” throughout.

The values are drawn from PubChem BioAssay (Tox21).
